From PubChem BioAssay
Arbovirus inh – antivirals against arbovirus infection, primary screen, cell-based, full library, 10K replicate subset. arbovirus infection cell-based antiviral screen. 200,000 tested, 0.37% active. AID 1251, 2008. inhibition, % at 10 µM; in the data active = inhibition above about 30%
WT yeast gro inh – growth inhibition of WT strain, primary screen, mitochondrial fusion inhibitor project, WT and mutant strains, chemical genetic; mitochondrial fusion phenotypic screen; inhibition, % at 10 µM; 190,000 tested, 2.1% active; AID 1362, 2008; in the data active = inhibition above about 58%; tested in S. cerevisiae
PERK inhibitor – block of dimerizer-induced PERK translation repression, primary screen, PERK inhibitor project, CHO PERK-DD cells, SEAP luminescence, HTS. 220,000 tested, 0.17% active. AID 1416, 2008. inhibition, % at 5.6 µM. Eukaryotic translation initiation factor 2-alpha kinase 3 (Homo sapiens), Q9NZJ5. CHO PERK-DD fusion, SEAP luminescence translation reporter;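 active = inhibition above the mean inhibition of all tested compounds plus 3 SD, set separately per screening campaign, cut at about 2.9% in these data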;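 also: PERK kinase domain activated by AP20187 dimerizer at 100 nM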
ROMK primary – ROMK potassium channel modulators, primary screen, cell-based, thallium flux, MLSMR library; Tet-inducible ROMK, thallium flux fluorescence; actives lie on both sides; ATP-sensitive inward rectifier potassium channel 1 (Homo sapiens), P48048; 130,000 tested, 2% active; AID 1918, 2009; B-score at 10 µM;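 active = signal ratio slope over the read window, or its plate-corrected B-score, at least 3 SD from the plate mean, either direction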;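 also: B-score of the F/F0 ratio slope over 7 to 12 s after thallium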
Target sequence (P48048 whole entry, looked up): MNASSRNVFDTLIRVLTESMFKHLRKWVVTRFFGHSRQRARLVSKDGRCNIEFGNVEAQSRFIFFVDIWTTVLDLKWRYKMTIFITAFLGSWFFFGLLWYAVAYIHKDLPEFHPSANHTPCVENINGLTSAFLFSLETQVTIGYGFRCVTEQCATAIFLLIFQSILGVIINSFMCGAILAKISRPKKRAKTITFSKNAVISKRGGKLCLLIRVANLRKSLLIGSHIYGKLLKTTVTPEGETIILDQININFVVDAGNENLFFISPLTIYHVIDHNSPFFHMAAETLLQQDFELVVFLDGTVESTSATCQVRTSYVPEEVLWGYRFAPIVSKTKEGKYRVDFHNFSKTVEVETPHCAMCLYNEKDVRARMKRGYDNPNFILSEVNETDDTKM
ROMK hit retest – ROMK channel modulator hit retest, confirmation, cell-based, thallium flux, duplicate, resupplied hits; shares compounds with ROMK primary; fluorescence ratio; active compounds read low; normalized thallium flux (F/F0 slope) at 10 µM; 3,000 tested, 54% active; AID 1917, 2009;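 active = Flux at 10 µM at least 3 SD below or above vehicle control mean in one or both replicates; inconclusive = no clear call, values can overlap the other calls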
Each line names hits and unclear results; the compound was inactive in the other large screens (follow-up assays come after a bar, where shown). In the library only some 3.3% were active in any assay of this set; here they are far more common.

CCC(=O)Nc1cccc(C(=O)/C=C/c2ccccc2)c1	none (no result: ROMK primary)
O=S(=O)(NCc1ccccc1)NCc1ccccc1F	none (no result: ROMK primary)
COc1cccc(N=Nc2c(=O)[nH]n3c(=O)c4c([nH]c23)CCC4)c1	none
O=C1C2CCCCN2C(=O)N1CCN1CCN(c2ccc([N+](=O)[O-])cc2)CC1 (stereo not drawn)	ROMK primary -2.8 | ROMK hit retest 0.047
COc1ccccc1CN(C(=O)Cc1cccs1)C(C(=O)NC1CCCC1)c1ccncc1 (stereo not drawn)	none (no result: ROMK primary)
Cc1ccc(N(CC(=O)N/N=C/c2ccco2)S(=O)(=O)c2ccccc2)cc1	none
O=C(NCc1ccco1)c1cccnc1Cl	none
Cc1cccc(NC(=O)CSc2nnc(NC(=O)c3ccc(S(=O)(=O)N4CCOCC4)cc3)s2)c1C	none | ROMK hit retest inactive
COc1ccc2c(c1)nc(N)n2Cc1ccccc1	ROMK primary -3 | ROMK hit retest 0.053
CC[C@H](C)[C@H](NC(N)=O)C(=O)Nc1ccc(NC(C)=O)cc1	none (no result: Arbovirus inh, WT yeast gro inh, ROMK primary) | ROMK hit retest inactive
O=C(NCCNc1nccc(C(F)(F)F)n1)c1cccs1	none (no result: Arbovirus inh, WT yeast gro inh, ROMK primary)
Nc1nc(Nc2ccccc2)sc1C(=O)c1ccccc1	none (no result: Arbovirus inh, WT yeast gro inh, ROMK primary) | ROMK hit retest inconclusive
Cc1ccc2[nH]c3c(N4CCCCCC4)ncnc3c2c1	ROMK primary -4 | ROMK hit retest 0.058
CCOc1cc(CNCCCN2CCOCC2)cc(Br)c1OCc1ccccc1Cl	ROMK primary -1.6 | ROMK hit retest inconclusive
O=C(Nc1cccc(Cl)c1)Nc1ccnc(-c2cccnc2)n1	Arbovirus inh 34, ROMK primary 2.4 | ROMK hit retest inactive
Cc1ccc(OCC(O)Cn2c(=N)n(Cc3ccccc3)c3ccccc32)cc1 (stereo not drawn)	ROMK primary -4.6 | ROMK hit retest 0.052
COC(=O)[C@@]1(Cc2ccccc2)[C@@H]2C(=CC(=O)[C@H]2CC(=O)C(=O)N(C)C)CN1C(=O)c1ccccc1	ROMK primary -4.6 | ROMK hit retest 0.049
NNc1ncnc2scc(-c3ccc(Cl)cc3)c12	none
O=C1/C(=C/c2ccccc2)Nc2ccccc21	none (no result: ROMK primary) | ROMK hit retest 0.023
COC(=O)CNC(=O)C1(C)C=CCN1C(=O)c1ccccc1 (stereo not drawn)	none
Cc1ccc(S(=O)(=O)N(C)C)cc1NC(=S)Nc1ccc2[nH]c(=O)[nH]c2c1	none
CCN(CC)CCNC(=O)C(=O)NCC1OCCN1C(=O)c1ccc2c(c1)OCO2 (stereo not drawn)	none (no result: ROMK primary)
CC1(C)Cc2c(C#N)c(N3CCN(C(=O)c4ccccc4Cl)CC3)nc(-c3ccco3)c2CS1	ROMK primary -1.8 | ROMK hit retest inactive
CCN(CC)CCn1c(=N)n(CC(O)COc2cccc(C)c2)c2ccccc21 (stereo not drawn)	none
Cc1cc2cc(CN(Cc3ccco3)C(=O)NCc3ccccc3)c(=O)[nH]c2cc1C	ROMK primary -5.2 | ROMK hit retest 0.059
CCNc1nc(NC(C)C)nc(Oc2ccc(OCCOc3ccccc3)nn2)n1	none (no result: ROMK primary)
CCCn1c2c(c(=N)c3c1CCC3)CCCC2	none
O=C(Cn1cc[n+](CC(=O)c2ccc(Cl)cc2Cl)c1)c1ccc(Cl)cc1Cl	ROMK primary -3 (no result: Arbovirus inh, WT yeast gro inh) | ROMK hit retest inactive
CCN(CC)c1ccc(N=Cc2cc(Br)ccc2O)cc1	ROMK primary -5.58 | ROMK hit retest 0.0639
Cc1ccc(N=N/C(=C\O)C(=O)c2ccncc2)cc1	none
Cc1cc(=O)oc2c(C(=O)/C=C\c3cccs3)c(O)ccc12	ROMK primary -5.7 | ROMK hit retest 0.05
Cc1cccc(OCC(O)Cn2c(=N)n(CCN3CCCCC3)c3ccccc32)c1 (stereo not drawn)	ROMK primary -7.6 | ROMK hit retest 0.049
N=c1n(CC(=O)c2ccc([N+](=O)[O-])cc2)c2ccccc2n1Cc1ccc(Cl)cc1	none (no result: ROMK primary)
COc1ccc(OC)c(C2=C[N+](=O)C(C)(C)C(C)(C)N2[O-])c1	ROMK primary 4.6 | ROMK hit retest inactive
CC1=NN(C(N)=S)C(=O)C1N=Nc1cccc2ccccc12 (stereo not drawn)	none
CCOC(=O)C1=C(Cc2ccc(F)cc2)C(=O)c2ccccc2C1=O	ROMK primary -3.3 | ROMK hit retest 0.061
O=C(Nc1nc2cc3c(cc2s1)OCO3)C1=COCCO1	ROMK primary 2.5 | ROMK hit retest inactive
CCn1c(CNc2cccc(Cl)c2)nnc1SCC(=O)OC1CCCCC1	none (no result: ROMK primary) | ROMK hit retest 0.062
